The list is not random: actives were taken first. Their share in the collection is about 6.7%.
T cruzi growth-1: T. cruzi proliferation inhibition; T. cruzi beta-gal in NIH3T3, GalScreen luminescence, 90 h; inhibition, % at 8.34 µM; 77,000 tested, 5.9% active;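 active means mean inhibition above about 93%, with at least 55% of replicates each passing it, limit read from the data, passing the limit was not always enough; inconclusive means only one of those two conditions holds; inactive means neither condition holds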
C diff growth: C. difficile growth inhibition | Clostridium difficile clinical isolate growth, OD600, 24 h; stronger effect = lower value | growth activity, negative = inhibition, % at 16 µg/mL (by protocol) | AID 1259249 | 86,000 tested, 0.25% active;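 active means mean growth activity at or below -80% and every replicate also at or below -80%; inconclusive means mean at or below -80% but some replicate above -80%; inactive means mean growth activity above -80%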;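 further: 0% = DMSO wells and -100% = levofloxacin 16 µg/mL wells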
Pf Dd2 growth: blocks growth of Plasmodium falciparum Dd2 parasites; P. falciparum Dd2 growth, SYBR Green, 72 h; stronger effect = lower value; activity change, % at 10 µM; 94,000 tested, 2.3% active; AID 1159554; in the data active means activity change below about -80%; inconclusive means no clear call, values can overlap the other calls
T cruzi growth-2: Trypanosoma cruzi proliferation inhibition; AID 651739; 5,600 tested, 72% active; T. cruzi beta-gal in NIH3T3, GalScreen luminescence, 90 h; shares compounds with T cruzi growth-1; inhibition, % at 8.35 µM;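 active means mean replicate inhibition above about 95% and at least 55% of replicates individually reaching it, limit read from the data; inconclusive means only one of the two criteria is met; inactive means neither criterion is met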
T cruzi growth-3: blocks T. cruzi growth in NIH3T3 host cells; shares compounds with T cruzi growth-1; T. cruzi beta-gal in NIH3T3, GalScreen luminescence, 90 h; inhibition, % at 2.09 µM; 5,600 tested, 21% active; AID 651740;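 active means mean inhibition above about 95%, with at least 55% of replicates also reaching it, limit read from the data; inconclusive means meets just one of the two conditions; inactive means meets neither condition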;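 further: plate controls were neutral control median for no effect and positive control median for full effect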
NIH3T3 tox: NIH/3T3 (mouse) viability loss; shares compounds with T cruzi growth-1; NIH/3T3 viability, CellTiter-Glo ATP luminescence, 90 h; cytotoxicity (signal decrease), % at 8.35 µM; 5,600 tested, 14% active; AID 651742;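 active means mean signal decrease across replicates above about 35% based on untreated-well scatter, with enough replicates individually passing, limit read from the data; inconclusive means no rule stated though some were filed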;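 further: 0% = median of neutral control wells and 100% = median of positive control wells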
3T3 cytotox 2: cytotoxicity in mouse NIH/3T3 fibroblasts. 5,600 tested, 56% active. AID 651744. NIH/3T3 viability, CellTiter-Glo ATP luminescence, 90 h. inhibition, % at 24.9 µM. shares compounds with T cruzi growth-1;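 active means mean loss of cell viability signal at or above a set limit, and enough replicates individually reaching it; inconclusive means meets only the mean limit or only the replicate share; inactive means meets neither condition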;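 further: 0% = median of neutral control wells and 100% = median of positive control wells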
* hit, by the source's call; u = inconclusive; x = no result given; ! = not confirmed by another sample.

SMILES | T cruzi growth-1 | C diff growth | Pf Dd2 growth | T cruzi growth-2 | T cruzi growth-3 | NIH3T3 tox | 3T3 cytotox 2
N#Cc1cccc(-c2ccc([C@H]3[C@H](CO)N4CCCCN(C(=O)Nc5ccccc5)C[C@@H]34)cc2)c1 | 98.9* | 30.6 | -8.7 | 110.0* | 63.7 | 45.6* | 106.4*
C[C@H](C(=O)N(C)C[C@H]1OCc2ccccc2-c2c(n(C)c3ccccc23)C(=O)N([C@@H](C)CO)C[C@H]1C)c1ccccc1 | x | 0.4 | -78.4 | x | x | x | x
O=C(C[C@@H]1C[C@H]2c3cc(NC(=O)NC4CCCC4)ccc3O[C@H]2[C@H](CO)O1)NCc1ccc(Oc2ccccc2)cc1 | x | -2.9 | -12.4 | x | x | x | x
Cc1ccc(-c2ccc3c(c2)O[C@@H](CN(C)Cc2ccccc2)[C@@H](C)CN([C@H](C)CO)S3(=O)=O)cc1 | 114.5* | -1.2 | -44.0 | 83.9 | 102.7* | 4.1 | 102.8*
N#C[C@H]1[C@@H](c2ccc(C3=CCCCC3)cc2)[C@H](CO)N1C(=O)NC1CCCCC1 | 99.9* | 1.2 | 29.7 | 104.8* | 83.0 | 40.7* | 54.0*
O=C(c1ccc2c(c1)OCO2)N1C[C@H]2[C@@H](c3ccccc31)[C@H](CO)N2Cc1ccccc1Cl | 73.0 | 8.7 | -8.5 | x | x | x | x
COc1ccccc1CN(C)C[C@@H]1OCc2ccccc2-c2c(n(C)c3ccccc23)C(=O)N([C@@H](C)CO)C[C@H]1C | x | -6.8 | -57.6 | x | x | x | x
O=C(CN1CCOCC1)N1CCCCN2[C@H](CO)[C@H](c3ccc(-c4ccccc4F)cc3)[C@@H]2C1 | 84.7 | -3.7 | 21.8 | x | x | x | x
O=C(C[C@H]1CC[C@H]2[C@@H](COC[C@H](O)CN2C(=O)Nc2cc(Cl)cc(Cl)c2)O1)N1CCOCC1 | 16.7 | -96.0*! | x | x | x | x | x
Cc1cccc(S(=O)(=O)N2[C@@H]3c4cccc(=O)n4C[C@H]2[C@H](CO)[C@H]3C(=O)NC2CCC2)c1 | 9.5 | 3.5 | -4.8 | x | x | x | x
CO[C@@H]1CN(C)C(=O)c2cc(NS(=O)(=O)c3ccc(-c4ccccc4)cc3)ccc2OC[C@@H](C)NC[C@@H]1C | 42.8 | 8.3 | -12.2 | x | x | x | x
COc1ccc2c3c([nH]c2c1)[C@@H](CO)N(Cc1ccncc1)CC31CN(S(C)(=O)=O)C1 | x | x | 29.7 | x | x | x | x
COCCNC(=O)C[C@H]1CC[C@H]2[C@@H](COc3ccc(NC(=O)CC(F)(F)F)cc3C(=O)N2C)O1 | -7.3 | 0.1 | 2.0 | x | x | x | x
CCCN1C[C@H](C)[C@@H](OC)CN(C)C(=O)c2ccc(NS(=O)(=O)c3cn(C)cn3)cc2OC[C@H]1C | 105.1* | x | 12.8 | -4.9 | -22.3 | 2.6 | -2.8
O=C(C[C@@H]1CC[C@H]2[C@@H](COC[C@@H](O)CN2Cc2nccs2)O1)NCc1ccc(F)cc1 | 3.3 | 0.4 | 0.4 | x | x | x | x
C[C@@H]1CN([C@@H](C)CO)C(=O)c2cc(NC(=O)Nc3ccc4c(c3)OCO4)ccc2O[C@@H](C)CCCCO[C@H]1CN(C)C(=O)Cc1ccccc1 | -38.5 | 1.9 | -6.0 | x | x | x | x
CCCC(=O)Nc1ccc2c(c1)OC[C@@H](C)N(CC1CCOCC1)C[C@@H](C)[C@@H](OC)CN(C)C2=O | 19.4 | -1.6 | 12.5 | x | x | x | x
C[C@H]1CCCCO[C@H](CN(C)CC2CC2)[C@@H](C)CN([C@@H](C)CO)C(=O)c2cc(NC(=O)C3CCCCC3)ccc2O1 | 102.1* | -1.4 | -45.0 | 93.5 | 70.2 | -24.8 | -43.3
COc1ccc(S(=O)(=O)Nc2ccc3c(c2)C(=O)N([C@H](C)CO)C[C@@H](C)[C@H](CN(C)S(=O)(=O)c2ccc(Cl)cc2)OCCCC[C@H](C)O3)cc1 | 94.9 | -3.9 | -77.0 | x | x | x | x
C[C@H]1CN([C@@H](C)CO)C(=O)c2cccc(NC(=O)Nc3ccc4c(c3)OCO4)c2O[C@@H]1CN(C)Cc1ccc(C(=O)O)cc1 | 17.7 | -2.5 | 0.3 | x | x | x | x
CC(C)(C)[S@](=O)N1Cc2cc(C(=O)NCc3ccncc3)nc(-c3cccc(-c4ccc(C#N)cc4)c3)c2[C@@H]1CCO | 99.4* | x | -66.7 | 102.7* | 57.1 | 18.0 | u
O=C(Nc1ccc(Cl)c(Cl)c1)N[C@@H]1CC[C@@H](CCn2cc(C3CCCCC3)nn2)O[C@H]1CO | 48.4 | -1.1 | -15.7 | x | x | x | x
C[C@@H]1CN([C@H](C)CO)S(=O)(=O)c2ccc(C#Cc3ccc(F)cc3)cc2O[C@@H]1CN(C)S(C)(=O)=O | u | 0.6 | -2.9 | u | 59.1 | 46.4* | 65.6*
